# Measured values: PubChem BioAssay AID651664 (NMMLSC, 2012)
# Fewer than 10 of roughly 1,800 compounds were called active. A selection follows. Values without a mark were called inactive.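 How the source made its calls: active means inhibition of granule release above a set limit; inactive means the rest.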
# Test: LAMP-1 surface externalization blockers in TALL-104 cells – cell-based, flow cytometry, validation set (AID 651664)
# Conditions: TALL-104 LAMP-1 externalization, at 15.2 µM, stronger effect = higher value, stimulated with thapsigargin and PMA
row,Compound,inhibition
1,NC(=S)N/N=C/c1ccc(-c2cccc([N+](=O)[O-])c2)o1,1.9%
2,Cc1occc1C(=O)Nc1ccc2ccccc2c1,0.2%
3,Cc1ccc(S(=O)(=O)N2CCN(C(=O)c3cc4c(C)nn(-c5ccccc5C)c4s3)CC2)cc1,-1.8%
4,O=C(c1ccc(S(=O)(=O)N2CCCCCC2)cc1)N1CCC(CN2C(=O)c3cccc4cccc(c34)C2=O)CC1,0.6%
5,CCOC(=O)C(C)On1c(-c2ccccc2)nc2ccc([N+](=O)[O-])cc21 (stereo not drawn),4.1%
6,Cc1nnc(N(CCC#N)CCC#N)s1,0%
7,Fc1cc2nc(-c3ccncc3)[nH]c2cc1F,-0.1%
8,CC1CCN(S(=O)(=O)c2ccc(F)c(C(=O)O)c2)CC1,3.9%
9,O=C(COc1ccc(F)cc1)c1ccc2c(c1)CCCC2,-2.8%
10,Cc1nn(C)cc1CNC(=O)CCC(=O)O,5.3%
11,Cn1c(-c2ccccc2Br)n[nH]c1=S,89.2% (active)
12,S=c1[nH]nc(-c2ccccc2Cl)n1CC1CCCO1 (stereo not drawn),-1.9%
13,CN(C)c1nc(SCc2ccccc2Cl)nc2c1CCCC2,-0.7%
14,O=C(COC(=O)c1ccccc1)NCc1ccco1,-0.5%
15,O=c1[nH]n(-c2ncnc3c2cnn3-c2ccccc2)c(=O)c2ccccc12,-0.6%
16,Cc1oc2nc(SCCCC(=O)NCCO)nc(N)c2c1C,2.7%
17,O=C(CSc1nnc(-c2cccs2)n1-c1ccccc1)Nc1ccccc1,22.8%
18,CCCCOCCCNC(=O)N[C@H](C(=O)OC)C(C)C,-2.9%
19,CCOc1ccc(CN(CCO)CCO)cc1[N+](=O)[O-],-2.2%
20,CC1=CC=CN2CC(O)CN=C12 (stereo not drawn),1%
21,O=C(COc1ccccc1O)N1CCN(C(=O)c2ccco2)CC1,0.9%
22,Cc1cc2ccccc2nc1SCC(=O)N1c2ccccc2CC1C (stereo not drawn),-0.9%

row,Compound,inhibition
1,Cc1ccc(C(=O)NC(=S)Nc2ccc(-c3cc4ccccc4oc3=O)cc2)c(C)c1,-0.7%
2,c1ccc2nc(-c3nc4ccccc4[nH]3)ccc2c1,0.9%
3,Cc1cc2c(cc1C)NC(c1nc3ccccc3[nH]1)C1=C(CC(C)(C)CC1=O)N2 (stereo not drawn),-3.1%
4,Nc1c(C(=O)NCC2CCCO2)sc(=S)n1-c1ccccc1 (stereo not drawn),0.7%
5,C=CCn1c(-c2cccs2)nc2nc3ccccc3nc21,-2.3%
6,CCC(C)NC(=O)CSc1nnc(-c2cc(-c3cccs3)nc3ccccc23)o1 (stereo not drawn),-1.3%
7,Cc1nc2cc(S(=O)(=O)N3CCC(C(=O)O)CC3)ccc2n1C1CCCC1,-3.7%
8,Cc1cc(C(=O)CSc2nc3ccc(Cl)cc3[nH]2)c(C)n1CC1CCCO1 (stereo not drawn),1.6%
9,COC(=O)CN1C(=O)C(O)(CC(=O)c2ccc(C)o2)c2ccccc21 (stereo not drawn),-1.9%
10,Cc1ccc(C(=O)Cn2cnc3ccccc3c2=O)cc1C,6.9%
11,CCOC(=O)c1[nH]c(C)c(/C(O)=C2\C(=O)C(=O)N(CCN(C)C)C2c2ccncc2)c1C (stereo not drawn),4%
12,COC(=O)CSc1ncnc2c1cnn2Cc1ccccc1,-0.5%
13,CCOc1ccccc1NC(=O)c1ccc(S(=O)(=O)N2CCOCC2)cc1,-1.3%
14,O=C(/C=C/c1ccc([N+](=O)[O-])cc1)NCC1CCCO1 (stereo not drawn),-0.8%
15,CCN(CC)C(=O)CSc1ncnc2c1nnn2-c1ccc(OC)cc1,-0.1%
16,CCC(CC)NC(=O)c1cc2c(C)nn(Cc3ccccc3Cl)c2s1,-0.5%
17,O=C(c1ccccc1)N(CCN1CCOCC1)C1(C(=O)Nc2ccccc2)CCCCC1,5.2%
18,Cc1ccc(-c2nc(N)c3c(-c4ccc(C)cc4)nn(C(C)(C)C)c3n2)cc1,0%
19,CCn1c(-c2ccccc2)c[nH]c1=S,-1.3%
20,COc1ccc(N=C2S/C(=C\c3ccc(C)s3)C(=O)N2CC(C)C)cc1,-0.3%
21,Cc1cc(C)c(S(=O)(=O)NCc2cn3c(C)csc3n2)c(C)c1,-4.5%
